Screening data (PubChem)
Sampled rows, rich in hits. Any-hit rate of the full collection: about 9.4%.
HTT ATP protect: Huntington cell model cytoprotection by ATP luminescence. AID 1471. Potency, µM (doses to about 56.4 µM), usual class: activators. PC12 HTT-Q103 induced, cytoprotection, ATP luminescence, 40 h. 0.14% of 230,000 active; note: nearly all actives have a fitted effect of over 45% in size
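Stable PC12 Q103-GFP cells in serum-supplemented, phenol red-free DMEM; induction by tebufenozide at 100 nM final; compound dose series; cell viability quantified luminescently from ATP.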
ALDH1A1 inh: ALDH1A1 (human) enzyme inhibition | 7.3% of 220,000 active | Purified ALDH1A1, NADH fluorescence, propionaldehyde substrate | P00352 | Potency, µM (highest dose often 75.3 µM), actives largely listed as inhibitors; active = well fitted inhibition curve with a large enough effect, not every such curve was filed as active; inconclusive = small, poorly fitted or top-dose-only effect, or another doubt; inactive = no such curve, though single readings can be large or run the other way
Target sequence (P00352 whole entry, looked up): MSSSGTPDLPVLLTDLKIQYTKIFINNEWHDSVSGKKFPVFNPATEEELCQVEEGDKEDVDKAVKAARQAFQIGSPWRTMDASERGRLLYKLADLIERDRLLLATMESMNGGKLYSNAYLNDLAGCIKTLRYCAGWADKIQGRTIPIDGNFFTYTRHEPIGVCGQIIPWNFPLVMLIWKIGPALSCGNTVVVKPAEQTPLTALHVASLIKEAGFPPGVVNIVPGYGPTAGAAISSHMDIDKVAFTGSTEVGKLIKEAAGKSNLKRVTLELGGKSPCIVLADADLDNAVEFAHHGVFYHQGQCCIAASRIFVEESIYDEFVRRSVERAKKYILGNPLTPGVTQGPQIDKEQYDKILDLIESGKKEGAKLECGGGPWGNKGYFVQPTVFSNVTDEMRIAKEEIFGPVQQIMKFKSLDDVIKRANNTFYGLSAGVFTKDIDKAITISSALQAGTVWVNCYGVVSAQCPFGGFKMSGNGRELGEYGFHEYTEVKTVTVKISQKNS
IMPase Li cell: membrane-permeable IMPase blocker, potentiated with lithium | CHO-M1 cells, IP1 TR-FRET (IP-One), carbachol + lithium | 0.35% of 210,000 active | Potency, µM (series often up to 59.4 µM), actives largely listed as inhibitors;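 note: IP1 builds up when IMPase is blocked and the TR-FRET signal falls; nearly all actives have a fitted effect of over 50% in size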
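IP1 accumulation measured by competitive TR-FRET in lysed CHO-M1 cells after 30 min compound exposure at 37C, with a small lithium addition to potentiate weak responses. Hill-equation AC50 from ratio and donor-channel data.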
HPGD inh: inhibitors of human 15-hydroxyprostaglandin dehydrogenase (HPGD); Potency, µM, usual class: inhibitors; purified HPGD, NADH fluorescence kinetic, PGE2 substrate; P15428; 4.3% of 150,000 active; AID 894; active = well fitted inhibition curve with a large enough effect, not every such curve was filed as active; inconclusive = small, poorly fitted or top-dose-only effect, or another doubt; inactive = no such curve, though single readings can be large or run the other way
Target sequence (P15428 whole entry, looked up): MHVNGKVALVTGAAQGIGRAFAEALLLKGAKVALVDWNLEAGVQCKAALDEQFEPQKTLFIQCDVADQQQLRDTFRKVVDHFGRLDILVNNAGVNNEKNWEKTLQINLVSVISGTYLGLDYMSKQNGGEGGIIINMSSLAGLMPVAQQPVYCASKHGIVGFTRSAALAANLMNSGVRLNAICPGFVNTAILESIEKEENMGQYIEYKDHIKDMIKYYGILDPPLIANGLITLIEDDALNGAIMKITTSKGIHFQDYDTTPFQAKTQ
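NADH formation kinetics: reaction with 30 uM PGE2 and 1 mM NAD+ (final), 20 nM enzyme, Tris-HCl pH 8 with Tween 20, after 15 min compound preincubation at room temperature. Fluorescence change, last versus first of five reads.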
IMPase cell inh: membrane-permeable compound that blocks inositol monophosphatase; P97697; CHO-M1 cells, IP1 accumulation, HTRF TR-FRET ratio; inhibition (IP1 accumulation), % at 46.1 µM; 120,000 tested, under 10 active; AID 901; active = well fitted curve in the direction sought with a large enough effect in the signal ratio, not every such curve was filed as active; inconclusive = small, poorly fitted or top-dose-only effect, or a change in a side signal; inactive = no such curve, though single readings can be large or run the other way; the % refers to the signal ratio;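 note: cells stimulated with carbachol in lithium chloride buffer; higher means more IMPase inhibition seen as more IP1 and lower FRET ratio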
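CHO-M1, 2000 cells/well, cultured 16–30 h; cpd up to 46 uM; carbachol (50 uM solution, stimulation buffer w/ 50 mM LiCl, pH 7.4), 30 min 37C; IP-One TR-FRET, 10 min RT; Ex 320/Em 665, 620; Hill-fit AC50.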
HTT aggregate: reduces HttQ103-GFP aggregates in PC12 cells; Potency, µM (titrated, usually from 46.1 µM), most hits filed as inhibitors; PC12 HttQ103-GFP aggregates, Acumen cytometry, 40 h; AID 1688; 1.1% of 220,000 active; note: nearly all actives have a fitted effect of over 60% in size
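Compounds (qHTS titration) were added to PC12 cells expressing an ecdysone-driven HTT exon 1 Q103–GFP fusion after induction with 100 nM tebufenozide. Aggregate formation was measured as GFP objects in cell lysates.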
Hits are given with their value; i = inactive; ? = inconclusive; nt = no result shown; [ ] = another dose, or the depositor's remark. Unless noted, calls come from the whole dose curve; as a rule, active = well fitted curve in the direction sought with a large enough effect; inconclusive = small, poorly fitted or top-dose-only effect, or another doubt; inactive = no such curve, though single readings can be large; an effect the other way counts as inactive or inconclusive.

SMILES	HTT ATP protect	ALDH1A1 inh	IMPase Li cell	HPGD inh	IMPase cell inh	HTT aggregate
COc1ccc(C(=O)N2CCC3(CCN(Cc4ccc(C#N)cc4)CC3)CC2)cc1	i	i	i	i	nt	nt
CCOc1ccc(NC(=O)CCC(=O)c2ccc(-c3ccccc3)cc2)cc1	i[10 µM]	i	i	i	nt	i
CN1CCC[C@@H](CC2c3ccccc3Sc3ccccc32)C1	i	i	i	i	i	i
COc1ccccc1NC(=O)N1CCCC(c2nc3c(nnn3Cc3ccc(C)cc3)c(=O)[nH]2)C1 (stereo not drawn)	i	?	nt	nt	i	i
NCCCNCCCCNCCCNC(=O)CCc1ccc(O)cc1	i[10 µM]	i[13.5 µM]	i	i	nt	nt
Cc1ccc(NC(=O)CSc2nc3ccc(Br)cc3[nH]2)c(C)c1	nt	nt	nt	nt	i	nt
O=C(O)[C@H](C1NCCS1)N1C(=O)c2ccccc2C1=O (stereo partly drawn)	nt	i[13.5 µM]	i	i	nt	nt
COc1ccccc1N1CCN(c2nc3ccc(C)cc3nc2-n2nc(C)cc2C)CC1	nt	nt	nt	nt	i	nt
CCOC(=O)CSc1nnc(-c2ccco2)n1-c1ccccc1	i	1.58µM	i	31.6µM	i	i
O=C(O)/C=C/C(=O)Nc1cccc(C(F)(F)F)c1	i[1.9 µM]	20µM	i	i	i	i
CCOC(=O)N1CCC(NC(=O)c2sc3nc4n(c(=O)c3c2C)CCCC4)CC1	i[0.074 µM]	i	i	i	?	i
CCC(C(=O)Nc1ccccc1)c1ccccc1 (stereo not drawn)	i[10 µM]	i	i	i	nt	i
NC(=S)N/N=C/c1ccc(-c2ccc(Cl)c(Cl)c2)o1	?	?	i	?	i	?
CC(=O)O[C@H](C(=O)O[C@@H]1C[C@@H](CCC[C@H]2O[C@H](C(=O)OC(C)C)CC[C@@H]2C)O[C@@H](CC#N)C1)c1ccccc1	?	i	i	i	nt	nt
CC(=O)c1c(O)cc(O)cc1O	nt	i	i	?	nt	nt
NC(=O)c1c(NC(=O)c2ccco2)sc2c1CCC2	i[10 µM]	?	i	?	i	i
COc1ccccc1-c1n[nH]c(=S)n1N	i	i	i	nt	nt	i
NCC[C@H](N)C(=O)O	i[10 µM]	i[13.5 µM]	i	i	nt	nt
CN1/C(=C/c2cc[n+](C)c3ccccc23)C=Cc2ccccc21	i	i	i	nt	nt	2.51µM
COc1ccc(Cl)cc1NC(=O)CSc1ncnc2c1oc1ccccc12	nt	i	i	i	nt	i
COc1ccc(-c2cc(-c3ccc(OC)cc3)c(C#N)c(SC)n2)cc1	i[10 µM]	?	11µM	?	i	i
COC(=O)[C@H](COC(C)(C)C)NC(=O)O[C@@H]1C(=O)c2ccc(OC)cc2O[C@H]1c1cccc(C(F)(F)F)c1	?	i	i	i	nt	nt
COc1ccccc1Cn1c(=O)c2ccccc2n2c(Sc3ncnc4sccc34)nnc12	1.58µM	?	i	i	i	?
O=C(COC(=O)c1ccc2c(c1Cl)C(=O)c1ccccc1C2=O)NC1CCCCC1	i[0.074 µM]	i	i	6.31µM	nt	i
CCCCN1C(=O)/C(=C(/C#N)C(=O)N2CCCC2)c2ccccc21	i[10 µM]	nt	nt	nt	nt	i[9.22 µM]
SMILES	HTT ATP protect	ALDH1A1 inh	IMPase Li cell	HPGD inh	IMPase cell inh	HTT aggregate
CCOc1ccc(/C=C(\C#N)C(=O)Nc2sc3c(c2C(=O)OC)CCC3)cc1OC	nt	nt	nt	nt	i	nt
CC(C)CC(NC(N)=O)C(=O)Nc1ccc2c(c1)OCO2 (stereo not drawn)	i	18µM	i	nt	nt	i
Cn1nc(C(F)(F)F)c(C#N)c1N1CCN(c2ccc(F)cc2)CC1	i	i	i	i	i	11µM
CCN(c1ccc(NC(=O)COC(=O)/C=C/c2cccs2)cc1)C(C)C	i[10 µM]	0.13µM	i	nt	nt	i
COc1ccc(NC(=O)CC2C(=O)N(c3ccc(Cl)cc3)C(=S)N2CCc2ccccn2)cc1 (stereo not drawn)	i[10 µM]	16µM	i	i	i	?
CCC1CCCCN1C(=O)COc1ccccc1NC(C)=O (stereo not drawn)	i	3.5µM	i	nt	nt	i
ClC(Cl)(c1nnnn1-c1ccccc1)c1nnnn1-c1ccccc1	i[10 µM]	1.12µM	i	3.16µM	nt	?
N#CC1=C(SCC(=O)NC2CCCCC2)NC(=O)CC1c1ccco1 (stereo not drawn)	i	11µM	i	i	i	i
CS(=O)(=O)N(Cc1ccccc1)c1ccc(C(=O)Nc2cccc(Cl)c2)cc1	nt	nt	nt	nt	i	nt
CCCC(O)(CCC)C(=O)NN(C(=O)CCl)c1ccccc1	i[10 µM]	25µM	i	i	i	?
COC(=O)c1cc(=O)n2c(-c3ccc(OC)cc3)csc2n1	i	5µM	i	i	i	i
CCN(CC)S(=O)(=O)c1ccc(C(=O)Nc2ccc3c(c2)OCCO3)cc1	i	12.6µM	i	i	i	i
Cc1cc(Cl)ccc1Nc1sc(C(=O)c2cc3cc(Cl)ccc3o2)c(N)c1C#N	i[10 µM]	i[13.5 µM]	i	i	nt	nt
Cc1c(C(=O)Nc2ccc(F)cc2)c2ccccn2c1CCc1ccncc1	i[10 µM]	?	i	?	i	i
COc1ccc(C(=O)NC(=S)Nc2ccc3c(c2)Cc2ccccc2-3)cc1	i	10µM	?	i	i	i
O=C(c1ccncc1)N1CCC2(CC1)CCN(c1ccccn1)CC2	i	?	i	?	nt	nt
CCN(CC)c1ccc(O)c(C=Nc2ccc(C)c(C)c2)c1	i	?	i	nt	nt	i
COC(=O)CCC[N+](C)(C)C	i	nt	nt	nt	nt	i
Cc1ccc(-c2nnc(SCC(=O)N3CCN(c4ccccc4)CC3)o2)cc1	i[10 µM]	i	11.2µM	i	i	i
N#CC(=C1CCCC1)c1nc(-c2ccccc2O)cs1	i[10 µM]	25µM	i	?	?	i
CCCN(C/C=C/I)C1CCc2cccc(O)c2C1 (stereo not drawn)	i	i	i	nt	nt	nt
CCN1C(=O)c2cccc3c(S(=O)(=O)Nc4ccccn4)ccc1c23	i	7.9µM	i	i	i	i
C=CCN(CC=C)S(=O)(=O)c1ccc(NC(=S)NC(=O)c2ccco2)cc1	i	22µM	i	i	i	i
Cc1ccc(-n2c([S-])c(C(=O)NC(C)c3ccccc3)[n+]3ccccc23)cc1 (stereo not drawn)	i	3.16µM	i	nt	nt	i
COc1cc(/C=C/C(=O)c2cccs2)cc(OC)c1OC	?	10µM	i	28µM	i	nt
Cc1ccc(C2OCC3(CO)COC(c4ccc(C)cc4)N23)cc1 (stereo not drawn)	i	4.5µM	i	i	i	i
COC1=C/C(=C/c2c(N)n3c(nc2=O)sc2cc(S(C)(=O)=O)ccc23)C=CC1=O	i[10 µM]	nt	nt	nt	nt	i[9.22 µM]
COc1ccc(Cn2nnnc2CN2CCOCC2)cc1	i[10 µM]	i	i	i	i	i
COCC(=O)Nc1ccc(C)c(Cl)c1	i[0.074 µM]	i	?	14µM	i	i
